Results filed as inconclusive are left out. Values without a mark were called inactive. The source made the active and inactive calls. Calls follow the shape of the dose curve; as a rule, active = well fitted cell-killing curve with a large enough effect; inconclusive = small, poorly fitted or top-dose-only effect, or effect the other way; inactive = no such curve, though single readings can be large or run the other way.
Tests used:
[1] = Quantitative High-Throughput drug screen in 47 multiple myeloma cell lines against the NCATS MIPE library collection: OCIMY7_PLB cell viability assay (AID 1918987); also: nearly all actives have a fitted effect of over 65% in size
In short: (§1)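 Readout: median RLU from CellTiter-Glo after 5 min at room temperature. Preceding step was 48 h drug treatment of 500 cells/well at 37 °C, 5% CO2, with DMSO-only and media-only control wells.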

[2] = Quantitative High-Throughput drug screen in 47 multiple myeloma cell lines against the NCATS MIPE library collection: OCIMY5_PLB cell viability assay (AID 1918988); also: nearly all actives have a fitted effect of over 65% in size
In short: as §1

[3] = Quantitative High-Throughput drug screen in 47 multiple myeloma cell lines against the NCATS MIPE library collection: OPM1_PLB cell viability assay (AID 1918989); also: nearly all actives have a fitted effect of over 40% in size
In short: as §1

[4] = Quantitative High-Throughput drug screen in 47 multiple myeloma cell lines against the NCATS MIPE library collection: SKMM1_PLB cell viability assay (AID 1919863); conditions: SKMM1 myeloma viability, CellTiter-Glo ATP, 48 h; viability: stronger effect = lower value; also: nearly all actives have a fitted effect of over 35% in size; as to viability: series mostly up to about 46 µM
In short: as §1

[5] = Quantitative High-Throughput drug screen in 47 multiple myeloma cell lines against the NCATS MIPE library collection: U266_ATCC cell viability assay (AID 1919864); also: nearly all actives have a fitted effect of over 35% in size
In short: as §1

[6] = Quantitative High-Throughput drug screen in 47 multiple myeloma cell lines against the NCATS MIPE library collection: XG6_PLB cell viability assay (AID 1919865); also: nearly all actives have a fitted effect of over 40% in size
In short: as §1

[7] = Quantitative High-Throughput drug screen in 47 multiple myeloma cell lines against the NCATS MIPE library collection: XG1_PLB cell viability assay (AID 1919866); also: nearly all actives have a fitted effect of over 35% in size
In short: as §1

[8] = Quantitative High-Throughput drug screen in 47 multiple myeloma cell lines against the NCATS MIPE library collection: VP6_DJ cell viability assay (AID 1919867); also: nearly all actives have a fitted effect of over 40% in size
In short: as §1

[9] = Quantitative High-Throughput drug screen in 47 multiple myeloma cell lines against the NCATS MIPE library collection: UTMC2_PLB cell viability assay (AID 1919868); also: nearly all actives have a fitted effect of over 55% in size
In short: as §1

[10] = Quantitative High-Throughput drug screen in 47 multiple myeloma cell lines against the NCATS MIPE library collection: PE2_PLB cell viability assay (AID 1919869); also: nearly all actives have a fitted effect of over 35% in size
In short: as §1
Potency is read from the fitted curve at half-maximal effect.

| Compound | Potency [1] | Potency [2] | Potency [3] | Potency [4] | Potency [5] | Potency [6] | Potency [7] | Potency [8] | Potency [9] | Potency [10] | viability [4] [%] |
| --- | --- | --- | --- | --- | --- | --- | --- | --- | --- | --- | --- |
| Oc1c(Cl)cc(Cl)c2cccnc12 | 10.5 µM (active) | 6.62 µM (active) | 10.5 µM (active) | 18.7 µM (active) | 8.33 µM (active) | 4.69 µM (active) | 11.8 µM (active) | 5.9 µM (active) | 11.8 µM (active) | 9.35 µM (active) |  |
| CNCC[C@H](Oc1cccc2ccccc12)c1cccs1 | 0.59 µM (active) | 2.35 µM (active) | 8.33 µM (active) |  | 2.35 µM (active) | 0.59 µM (active) | 0.833 µM (active) |  | 2.64 µM (active) | 4.18 µM (active) |  |
| COC(=O)Nc1nc2ccc(C(=O)c3ccccc3)cc2[nH]1 | 0.418 µM (active) | 0.418 µM (active) | 1.66 µM (active) | 0.332 µM (active) | 14.8 µM (active) | 0.418 µM (active) | 0.332 µM (active) |  | 2.35 µM (active) | 2.96 µM (active) |  |
| Nc1nc(=S)c2[nH]cnc2[nH]1 | 1.32 µM (active) | 3.72 µM (active) | 1.18 µM (active) | 5.9 µM (active) | 8.33 µM (active) | 1.05 µM (active) |  |  | 5.9 µM (active) | 1.66 µM (active) |  |
| CC1=CC(=O)c2ccccc2C1=O | 33.2 µM (active) | 16.6 µM (active) | 23.5 µM (active) | 16.6 µM (active) | 18.7 µM (active) | 14.8 µM (active) | 23.5 µM (active) | 16.6 µM (active) |  | 4.18 µM (active) |  |
| CC(=O)Oc1ccccc1C(=O)Nc1ncc([N+](=O)[O-])s1 | 21.5 µM (active) | 13.6 µM (active) | 24.1 µM (active) | 38.2 µM (active) |  | 24.1 µM (active) | 30.3 µM (active) | 17.1 µM (active) | 13.6 µM (active) | 13.6 µM (active) |  |
| CC(C)(C)NC(=O)[C@H]1CC[C@H]2[C@@H]3CC[C@H]4NC(=O)C=C[C@]4(C)[C@H]3CC[C@]12C | 0.332 µM (active) | 0.59 µM (active) | 2.64 µM (active) |  | 0.743 µM (active) | 0.132 µM (active) | 0.235 µM (active) |  | 1.66 µM (active) | 1.32 µM (active) | 142 |
| C[C@@H]1C[C@H]2[C@@H]3CCC4=CC(=O)C=C[C@]4(C)[C@@]3(Cl)[C@@H](O)C[C@]2(C)[C@@]1(OC(=O)c1ccco1)C(=O)CCl | 9.35 µM (active) | 16.6 µM (active) | 10.5 µM (active) |  | 9.35 µM (active) | 1.66 µM (active) | 3.72 µM (active) | 2.96 µM (active) | 10.5 µM (active) | 5.9 µM (active) |  |
| CCCCOc1ccc(CC(=O)NO)cc1 | 16.6 µM (active) | 9.35 µM (active) | 14.8 µM (active) |  | 8.33 µM (active) |  | inactive |  |  |  |  |
| C[C@@H](CN1CC(=O)NC(=O)C1)N1CC(=O)NC(=O)C1 | 2.35 µM (active) | inactive |  |  | inactive |  |  |  | 2.96 µM (active) |  | 130 |
| CO[C@@H]1[C@@H](OC(N)=O)[C@@H](O)[C@H](Oc2ccc3c(O)c(NC(=O)c4ccc(O)c(CC=C(C)C)c4)c(=O)oc3c2C)OC1(C)C | 5.9 µM (active) | 8.33 µM (active) | 5.26 µM (active) |  |  | 6.62 µM (active) | 5.9 µM (active) |  |  | 6.62 µM (active) |  |
| CCC(=O)O[C@]1(C(=O)SCF)[C@H](C)C[C@H]2[C@@H]3C[C@H](F)C4=CC(=O)C=C[C@]4(C)[C@@]3(F)[C@@H](O)C[C@@]21C | 5.26 µM (active) | 23.5 µM (active) | inactive |  |  | 4.18 µM (active) | 14.8 µM (active) |  |  | inactive |  |
| CCCc1cc(C(N)=S)ccn1 | inactive | inactive | inactive |  |  | inactive | inactive |  |  | inactive |  |
| COc1cc(NCc2ccc3nc(N)nc(N)c3c2C)cc(OC)c1OC | 1.48 µM (active) | 6.62 µM (active) | 5.9 µM (active) | 11.8 µM (active) | 1.48 µM (active) | 11.8 µM (active) |  |  | 0.743 µM (active) | 1.66 µM (active) |  |
| O=C(O)C1CCCN(CCC=C(c2ccccc2)c2ccccc2)C1 (stereo not drawn) | inactive | inactive | inactive |  |  | inactive | inactive |  |  | inactive | 122 |
| COC(=O)Nc1nc2ccc(Sc3ccccc3)cc2[nH]1 | 0.209 µM (active) | 1.18 µM (active) | 1.66 µM (active) | 3.32 µM (active) |  |  |  | 1.05 µM (active) | 2.09 µM (active) | 1.18 µM (active) |  |
| CNC(=O)c1cc(Oc2ccc(NC(=O)Nc3ccc(Cl)c(C(F)(F)F)c3)cc2)ccn1 | 3.32 µM (active) | 23.5 µM (active) | 10.5 µM (active) | 29.6 µM (active) | 23.5 µM (active) | 0.148 µM (active) |  |  | 9.35 µM (active) | 7.43 µM (active) |  |
| CCc1c2c(nc3ccc(OC(=O)N4CCC(N5CCCCC5)CC4)cc13)-c1cc3c(c(=O)n1C2)COC(=O)[C@]3(O)CC | 0.296 µM (active) | 1.48 µM (active) | 13.2 µM (active) | 0.526 µM (active) | 0.166 µM (active) | 0.418 µM (active) |  | 1.18 µM (active) | 0.418 µM (active) | 0.935 µM (active) |  |

From PubChem BioAssay (NCATS)
